Growth data for 9 compounds are collected here from PubChem BioAssay (NCI).

Some test systems named below: SR leukemia; RPMI-8226 leukemia; OVCAR-5 ovarian; OVCAR-4 ovarian; SK-OV-3 ovarian; IGROV1 ovarian; OVCAR-3 ovarian; HS 578T breast; NCI/ADR-RES ovarian; T-47D breast; BT-549 breast; MDA-MB-435 melanoma; SW-620 colon; MCF7 breast; HCT-116 colon; HCC-2998 colon; KM12 colon; OVCAR-8 ovarian.
Holding throughout (test): NCI-60 one-dose screen, 48 h (100 = growth as untreated, 0 = no growth, -100 = all killed)
Settings in all cases: 10 µM unless noted

The panel holds about 83,000 compounds, 20% with a hit somewhere; the sample as a whole holds those more often.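 48-hour exposure, single concentration, 96-well plates; percent growth endpoint where 0 means no net growth. Active: below 10.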 Unmarked numbers belong to inactive results. Calls of active or inactive are those of the source.

Consider `C[C@H](CCC(=O)NCc1ccc(C(=O)Nc2ccccc2N)cc1)[C@H]1CC[C@H]2[C@@H]3[C@@H](O)C[C@@H]4C[C@H](O)CC[C@]4(C)[C@H]3CC[C@]12C`, for which the growth with SR leukemia is 63.4%; in the assay on RPMI-8226 leukemia, 5.86% (active); with OVCAR-5 ovarian it was 67.8%; in the assay on OVCAR-4 ovarian, 65.3%; with SK-OV-3 ovarian, 73.7%; in the assay with IGROV1 ovarian, 51%. Also, the growth in the assay on OVCAR-3 ovarian was 64.3%; in the assay with HS 578T breast, 69.6%; in the assay with NCI/ADR-RES ovarian, 99.4%; in the assay with T-47D breast, 48%; in the assay on BT-549 breast, 54.1%; in the assay on MDA-MB-435 melanoma, 60.2%. In addition, the growth with SW-620 colon is 56%; in the assay on MCF7 breast, 45.7%; with HCT-116 colon, 31.2%; with HCC-2998 colon it was 89.5%; with KM12 colon, 64%.

On to `O=S(=O)(Nc1ccc(I)cc1Cl)c1ccc(-c2cnc(C3CC3)o2)cc1`, for which the growth with SR leukemia is 34.5%; with OVCAR-8 ovarian, 62.2%; in the assay with OVCAR-5 ovarian it was 75.4%; with OVCAR-4 ovarian, 67%; in the assay with SK-OV-3 ovarian, 57.8%; in the assay on IGROV1 ovarian it was 43.2%. Moreover, the growth in the assay with OVCAR-3 ovarian is -10.4% (active); in the assay on HS 578T breast, 17.3%; in the assay on NCI/ADR-RES ovarian, 28.1%; in the assay on T-47D breast, 31.7%; with BT-549 breast, 34.9%; in the assay with MDA-MB-435 melanoma, -4.66% (active). For the same compound, the growth with SW-620 colon was 17.9%; in the assay with MCF7 breast, 23.1%; with HCT-116 colon, 22.1%; with HCC-2998 colon it was 78.6%; with KM12 colon it was 26%.

Regarding `Oc1cccc2ccc(-c3nnc(SCc4ccc(O)c5ncccc45)o3)nc12`, the growth with SR leukemia is 26.1%; with RPMI-8226 leukemia, 2.55% (active); in the assay on OVCAR-5 ovarian, 40.9%; with OVCAR-4 ovarian it was 20.5%; with SK-OV-3 ovarian, 12.3%; in the assay with IGROV1 ovarian it was 13.4%. Besides, the growth is 2.66% (active) in the assay on OVCAR-3 ovarian; 8.45% (active) with HS 578T breast; 17.3% in the assay with NCI/ADR-RES ovarian; 16% in the assay with T-47D breast; 15.9% in the assay with BT-549 breast; 12% in the assay with MDA-MB-435 melanoma. Besides, the growth with SW-620 colon is 19.2%; in the assay with MCF7 breast, 4.96% (active); in the assay with HCT-116 colon, 5.66% (active); in the assay with HCC-2998 colon it was 27.6%; in the assay with KM12 colon, 8.28% (active).

With `C=CCn1c(-c2nc3ccc(C(=C(C#N)C#N)c4ccccc4)cc3[nH]2)cc2cc(Br)ccc21`, the growth in the assay on SR leukemia was 50.5%; with RPMI-8226 leukemia, 35.7%; with OVCAR-5 ovarian, 77.5%; in the assay on OVCAR-4 ovarian, 54.5%; with SK-OV-3 ovarian it was 63.9%; in the assay on IGROV1 ovarian, 65.1%. Besides, the growth in the assay with OVCAR-3 ovarian is 51.2%; with HS 578T breast, 64.4%; in the assay on NCI/ADR-RES ovarian, 54.2%; in the assay with T-47D breast, 43%; in the assay on BT-549 breast, 71.3%; in the assay with MDA-MB-435 melanoma, 75.2%. Besides, the growth is 61.2% in the assay on SW-620 colon, 27.4% in the assay with HCT-116 colon, 61.2% in the assay on HCC-2998 colon and 34.1% in the assay on KM12 colon.

With `N#Cc1c(NC(=O)c2cccc(C(F)(F)F)c2F)sc2c1CCC(=O)C2`, the growth is 0.648% (active) in the assay on SR leukemia; 11.7% in the assay on OVCAR-8 ovarian; -6.14% (active) with OVCAR-5 ovarian; -36.3% (active) in the assay on OVCAR-4 ovarian; 5.3% (active) with SK-OV-3 ovarian; -0.691% (active) in the assay with IGROV1 ovarian. Also, the growth was -40.5% (active) in the assay on OVCAR-3 ovarian; -17% (active) in the assay with HS 578T breast; -3.6% (active) with NCI/ADR-RES ovarian; -3.25% (active) in the assay on T-47D breast; -22.7% (active) in the assay on BT-549 breast; -30.5% (active) in the assay with MDA-MB-435 melanoma. Further, the growth is 0.65% (active) with SW-620 colon; 2.17% (active) in the assay with MCF7 breast; -50.9% (active) in the assay on HCT-116 colon; -29.6% (active) in the assay on HCC-2998 colon; -42.7% (active) with KM12 colon.

Take `Oc1ccc(CSc2nnc(-c3ccc(Cl)cc3)n2-c2ccccc2)c2cccnc12`: the growth with SR leukemia is 31%; in the assay on RPMI-8226 leukemia it was 16.4%; with OVCAR-5 ovarian, 57.7%; with SK-OV-3 ovarian, 32.6%; with IGROV1 ovarian, 24.2%; in the assay on OVCAR-3 ovarian it was 25.3%. Also, the growth in the assay with HS 578T breast was 25.8%; with NCI/ADR-RES ovarian it was 4.53% (active); in the assay with T-47D breast, 48.9%; with BT-549 breast it was 35.7%; in the assay with MDA-MB-435 melanoma, 17.1%; with SW-620 colon, 23.9%. The growth in the assay with MCF7 breast is 9.16% (active); with HCT-116 colon, 13.3%; in the assay on HCC-2998 colon it was 32.8%; in the assay on KM12 colon, 21.3%.

`N#Cc1cnc2ccc(-c3cnc4[nH]ncc4c3)cc2c1N1CCc2cc(F)c(Cl)cc21`: the growth is 8.41% (active) with SR leukemia; 19.2% in the assay with OVCAR-8 ovarian; 19.5% with OVCAR-5 ovarian; 15.3% in the assay on OVCAR-4 ovarian; 4.24% (active) with SK-OV-3 ovarian; -31% (active) in the assay on IGROV1 ovarian. Also, the growth was -5.18% (active) with OVCAR-3 ovarian; -42% (active) in the assay with HS 578T breast; 8.51% (active) in the assay on NCI/ADR-RES ovarian; -2.57% (active) in the assay on T-47D breast; 20.1% in the assay with BT-549 breast; -10.2% (active) with MDA-MB-435 melanoma. For the same compound, the growth is 17.9% in the assay on SW-620 colon; -2.16% (active) in the assay with MCF7 breast; 8.48% (active) in the assay with HCT-116 colon; -11.8% (active) in the assay with HCC-2998 colon; 14% in the assay with KM12 colon.

On to `C#CCOc1ccc(/C=N\Nc2nc(-c3ccc(C)cc3)cs2)cc1OC`, for which the growth with SR leukemia is 83.2%; in the assay with RPMI-8226 leukemia, 68.3%; in the assay with OVCAR-5 ovarian, 96.8%; in the assay on OVCAR-4 ovarian, 76.8%; with SK-OV-3 ovarian it was 87.6%; with IGROV1 ovarian, 92.3%. For the same compound, the growth in the assay on OVCAR-3 ovarian was 99.3%; in the assay with HS 578T breast it was 111%; in the assay with NCI/ADR-RES ovarian, 96.2%; in the assay on T-47D breast, 61.7%; in the assay on BT-549 breast it was 80.7%; in the assay with MDA-MB-435 melanoma it was 91.6%. Further, the growth in the assay with SW-620 colon is 95.4%; in the assay on MCF7 breast it was 62.5%; in the assay with HCT-116 colon, 88%; with HCC-2998 colon, 101%; in the assay with KM12 colon it was 85.6%.

For `COc1cc(Cn2cc3c(c2)-c2onc(CN4CCOCC4)c2CC3)cc(OC)c1OC`, the growth in the assay with SR leukemia was 114%; in the assay on RPMI-8226 leukemia, 91%; with OVCAR-5 ovarian it was 95%; with OVCAR-4 ovarian, 74%; in the assay with SK-OV-3 ovarian it was 106%; in the assay with IGROV1 ovarian it was 99.8%. Moreover, the growth was 113% in the assay with OVCAR-3 ovarian; 110% in the assay on HS 578T breast; 100% with NCI/ADR-RES ovarian; 79.3% in the assay with T-47D breast; 96.7% in the assay with BT-549 breast; 101% in the assay with MDA-MB-435 melanoma. In addition, the growth is 112% with SW-620 colon; 89% with MCF7 breast; 104% in the assay with HCT-116 colon; 105% in the assay on HCC-2998 colon; 101% with KM12 colon.
